# Experimental data reported in PubChem BioAssay.
# Calls of active or inactive are those of the source. How the calls were made is not given here.
# Target: Pantothenate synthetase (Mycobacterium tuberculosis (strain ATCC 25618 / H37Rv)) (UniProt P9WIL5)
# Experiment: Recombinant Mtb pantothenate synthetase (PanC) inhibitors, coupled enzyme, confirmatory (AID 375);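 further: 0% = full reaction with vehicle and 100% = no enzyme background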
# Conditions: coupled enzyme assay; at 10 µM, hits give high values
# Pantothenate synthetase (Mycobacterium tuberculosis (strain ATCC 25618 / H37Rv)), sequence (P9WIL5 whole entry, looked up): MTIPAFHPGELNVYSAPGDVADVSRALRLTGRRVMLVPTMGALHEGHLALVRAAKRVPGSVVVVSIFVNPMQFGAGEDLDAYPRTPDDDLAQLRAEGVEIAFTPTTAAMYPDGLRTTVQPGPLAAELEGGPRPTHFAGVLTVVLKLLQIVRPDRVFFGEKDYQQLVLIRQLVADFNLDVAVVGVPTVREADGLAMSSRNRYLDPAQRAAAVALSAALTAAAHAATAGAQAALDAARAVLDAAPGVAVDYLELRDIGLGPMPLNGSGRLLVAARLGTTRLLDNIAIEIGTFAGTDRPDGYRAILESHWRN
row,SMILES,inhibition
1,CCC(=O)N1C(=O)CCN(C(C)=O)c2ccccc21,0% (inactive)
2,COc1ccccc1NC(=O)C1=C(C)Nc2ncnn2C1c1ccc(C)o1 (stereo not given),10% (inactive)
3,Nc1nc2ccccc2n1/N=C/c1ccc(Br)cc1,1% (inactive)
4,Cc1nnc(SCC(=O)Nc2ccc3c4c(cccc24)CC3)n1C,0% (inactive)
5,O=C(c1cnsn1)N1CCN(c2ccccn2)CC1,0% (inactive)
6,Cc1nc2nc(Cc3ccccc3)[nH]n2c(=O)c1Cc1ccccc1,5% (inactive)
7,CCOc1ccccc1N(CC(=O)N1CCOCC1)S(=O)(=O)c1ccccc1,0% (inactive)
8,CC(=O)NC(C)C(=O)OCC(=O)Nc1ccc(Br)cc1 (stereo not given),0% (inactive)
9,CCOC(=O)c1cc2sccc2n1Cc1ccccc1,1% (inactive)
10,COc1ccccc1N1CCN(C(=O)CN(Cc2ccc(Cl)cc2)S(C)(=O)=O)CC1,3% (inactive)
11,Cc1ccc(CC23CN4CCN(CC(C4)C2O)C3)c(C)c1 (stereo not given),1% (inactive)
12,O=C(NCc1ccc(F)cc1)C1CCN(C(=O)NCc2ccccc2)CC1,0% (inactive)
13,CCC(C)(C(=O)NC1CCCCC1)N(Cc1ccco1)C(=O)c1ccc2c(c1)OCO2 (stereo not given),0% (inactive)
14,Cc1nn(C(=O)c2ccccc2)c2c1C(=O)CC(C)(C)C2,0% (inactive)
15,COc1cc(Nc2cc(C)nc3ncnn23)cc(OC)c1OC,0% (inactive)
16,COc1ccc(Cc2nnc(NC(=O)Cc3cccs3)s2)cc1,0% (inactive)
17,COc1ccccc1Nc1nc(N)nc(-c2cc3ccccc3o2)n1,0% (inactive)
18,Cc1cccc(NC(=O)c2ccccc2O)c1C,0% (inactive)
19,O=C(CN1CCSCC1)N1CCc2[nH]c3ccc(Br)cc3c2C1,0% (inactive)
20,Cc1cccc(-n2ccnc2SCC(=O)Nc2cc(C)on2)c1,1% (inactive)

row,SMILES,inhibition
1,Cc1nnc2n(-c3ccc(Cl)cc3)c(=O)c3c4c(sc3n12)CN(C)CC4,3% (inactive)
2,O=C(CSc1nnc2sc3ccccc3n12)c1ccco1,0% (inactive)
3,COc1cccc(N(C(C)=O)c2nc(C)cc(C)c2C#N)c1,0% (inactive)
4,c1ccc(-c2ccccc2OCCn2cncn2)cc1,5% (inactive)
5,C=CCn1c(SCC(=O)NCC2CCCO2)nc2scc(-c3ccco3)c2c1=O (stereo not given),5% (inactive)
6,CC1=C(C(=O)OC2CCCCC2)C(c2cccnc2)n2ncnc2N1 (stereo not given),0% (inactive)
7,Cc1cc(-c2ccccc2)c(C#N)c(N)n1,1% (inactive)
8,COC(=O)C1=C(CSCc2ccco2)NC(=O)NC1c1cc(C)ccc1C (stereo not given),3% (inactive)
9,O=C(c1cccnc1)N1CCc2ccccc21,3% (inactive)
10,COC(=O)c1ccc2c(=O)n(Cc3ccco3)c(SCC(=O)Nc3ccc(C)c(Cl)c3)nc2c1,2% (inactive)
11,COC(=O)Cn1cnc2sc(C)c(S(=O)(=O)N3CCC(C)CC3)c2c1=O,4% (inactive)
12,CCn1c(COc2cccc3ccccc23)nnc1SCC(N)=O,9% (inactive)
13,CCOC(=O)c1cc2cc(F)ccc2nc1C,1% (inactive)
14,N#C[C@@H]1[C@@H]2C(=O)N(c3ccc4c(c3)OCCO4)C(=O)[C@@H]2C2c3ccccc3C=CN21 (stereo not given in full),2% (inactive)
15,O=C(Cc1nc2ccccc2s1)c1ccc(O)cc1O,8% (inactive)
16,COc1ccc(N2C(=O)C(Cl)=C(N3CCCC3)C2=O)cc1,0% (inactive)
17,Cn1nc(C(=O)NC2CCCCCC2)ccc1=O,0% (inactive)
18,CN(c1cccc(NS(=O)(=O)c2cccs2)c1)S(C)(=O)=O,0% (inactive)
19,CCCn1c(NCc2ccc3c(c2)OCO3)nc2ccccc21,0% (inactive)
20,O=C(Oc1cccc2cccnc12)c1cccc(-n2cnnn2)c1,0% (inactive)
